Data reported in PubChem BioAssay (EPA / NIEHS).
Values joined by “and” are separate entries in the source; they are usually repeats but may differ in a detail not shown here. Identical values can stand only once. Results filed as inconclusive are left out. Active and inactive are the calls of the source. How the source made its calls: active means hit-call score of the fitted dose curve at least 0.9, where 1 is the maximum; inconclusive means response in the unintended direction; inactive means score below 0.9.

What was measured:
[1] = LTEA_HepaRG_LDH_cytotoxicity: Cytotoxicity Assessment in the Life Technologies and Expression Analysis (LTEA) Assay (AID 2283563)
Procedure, shortened: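 Cells were thawed and plated for 48 h. Medium was then replaced with serum-free induction medium. Chemicals (8 half-log points, maximum 100 uM, 0.5% DMSO) were added in duplicate for 48 h, after which spent medium was assayed for LDH.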

[2] = TOX21_p53_BLA_p2_viability: Viability Assessment in the Tox21 HCT-116 p53 Agonism Beta-lactamase Assay, Phase 2 (AID 2283591);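 further: compound exposure lasted 16 h at 37 °C; actives lower the ATP signal meaning cytotoxicity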
Procedure, shortened: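 Cytotoxicity readout: CellTiter-Glo ATP luminescence, 30 min at room temperature, after the beta-lactamase read. Cells were HCT116 exposed 16 h at 37C to compounds pin-transferred at 217-fold dilution from DMSO stocks.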

[3] = molecular target: Cellular tumor antigen p53 (Homo sapiens) (UniProt P04637); assay: TOX21_p53_BLA_p2_ratio: Tox21 HCT-116 p53 Agonism Beta-lactamase Assay, Ratio, Phase 2 (AID 2283592)
Procedure, shortened: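 Plated HCT116 p53-bla cells (4000/well) received compound after 5 h, then 16 h at 37C/5% CO2. CCF4-AM added, 2 h RT. Ratio of 460 to 530 nm emission taken as the p53 reporter signal.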

[4] = molecular target: Cellular tumor antigen p53 (Homo sapiens) (UniProt P04637); assay: TOX21_p53_BLA_p3_ratio: Tox21 HCT-116 p53 Agonism Beta-lactamase Assay, Ratio, Phase 3 (AID 2283596)
Procedure, shortened: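 Cells were seeded at 4000/well, rested 5 h at 37C, then dosed with DMSO compound solutions (217-fold dilution) for 16 h. CCF4-AM substrate was loaded for 2 h at room temperature, and the 460/530 nm emission ratio was fitted for gain of signal versus DMSO.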

[5] = TOX21_p53_BLA_p4_viability: Viability Assessment in the Tox21 HCT-116 p53 Agonism Beta-lactamase Assay, Phase 4 (AID 2283597);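 further: hits lower the luminescence signal meaning cytotoxicity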
Procedure, shortened: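 Readout: ATP luminescence (CellTiter-Glo), measured 30 min after reagent addition at RT. The reagent followed a 2 h CCF4-AM incubation, and the cells had been exposed to compound for 16 h at 37C.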

[6] = molecular target: Cellular tumor antigen p53 (Homo sapiens) (UniProt P04637); assay: TOX21_p53_BLA_p5_ratio: Tox21 HCT-116 p53 Agonism Beta-lactamase Assay, Ratio, Phase 5 (AID 2283599)
Procedure, shortened: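 Beta-lactamase reporter ratio (blue 460 nm over green 530 nm, 405 nm excitation) after 2 h CCF4-AM loading, in HCT-116 cells exposed 16 h at 37 C to compounds pinned at 217-fold dilution. Increases relative to DMSO baseline scored.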

[7] = TOX21_p53_BLA_p5_viability: Viability Assessment in the Tox21 HCT-116 p53 Agonism Beta-lactamase Assay, Phase 5 (AID 2283600)
Procedure, shortened: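 Workflow: seed 4000 cells per well, wait 5 h, add compounds (DMSO, 217-fold dilution), incubate 16 h, load CCF4-AM 2 h, add CellTiter-Glo, read luminescence after 30 min.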

[8] = molecular target: Cellular tumor antigen p53 (Homo sapiens) (UniProt P04637); assay: TOX21_p53_BLA_p4_ratio: Tox21 HCT-116 p53 Agonism Beta-lactamase Assay, Ratio, Phase 4 (AID 2283601)
Procedure, shortened: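 Signal is the blue/green (460nm/530nm) ratio of cleaved versus uncleaved CCF4-AM substrate, read after 2 h substrate loading. Cells were HCT116 carrying the p53-responsive beta-lactamase reporter, dosed 16 h at 37C, 5% CO2; CellTiter-Glo measured in parallel.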

[9] = Tanguay_ZF_120hpf_MORT_legacy: (Legacy) Oregon State University Tanguay Lab 120 Hour Post-fertilization zebrafish Assay for Mortality (AID 2283633)
Procedure, shortened: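 5D WT zebrafish, chorion removed 4 hpf; 1 embryo/well from 6 hpf; static exposure to 120 hpf, 28C, dark, sealed. Final DMSO 0.64%. Readout: binary mortality, brightfield, 24 + 120 hpf; DMSO as negative control.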

[10] = Tanguay_ZF_120hpf_YSE_legacy: (Legacy) Oregon State University Tanguay Lab 120 Hour Post-fertilization zebrafish Assay for Yolk Sac Edema (AID 2283634);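 on AC50: actives raise the incidence of yolk sac edema above the DMSO baseline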
Procedure, shortened: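 Dechorionate (pronase, 4 hpf) → place one 6 hpf embryo per well → static compound exposure, sealed and foil-covered, 28C, to 120 hpf → record yolk sac edema as present or absent. Final DMSO 0.64%.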

[11] = Tanguay_ZF_120hpf_AXIS_legacy: (Legacy) Oregon State University Tanguay Lab 120 Hour Post-fertilization zebrafish Assay for Body Axis Malformation (AID 2283635);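 on AC50: potency for an increased fraction of larvae scored with body axis malformation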
Procedure, shortened: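 Chorion is removed with pronase at 4 hpf, then single 6 hpf embryos are dosed (final DMSO 0.64%) and held statically at 28C in sealed, foil-covered plates. At 120 hpf body axis malformation is recorded as present or absent.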

[12] = Tanguay_ZF_120hpf_SNOU_legacy: (Legacy) Oregon State University Tanguay Lab 120 Hour Post-fertilization zebrafish Assay for Snout Malformation (AID 2283637)
Procedure, shortened: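 Binary snout-malformation call at 120 hpf in wild-type 5D embryos, chorion removed by pronase, under static exposure from 6 hpf at 28C (0.64% DMSO). Embryos dying by 24 or 120 hpf excluded.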

[13] = Tanguay_ZF_120hpf_JAW_legacy: (Legacy) Oregon State University Tanguay Lab 120 Hour Post-fertilization zebrafish Assay for Jaw Malformation (AID 2283638);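 on AC50: active means more embryos with jaw malformation than DMSO controls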
Procedure, shortened: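 Steps: dechorionate 4 hpf embryos (pronase); plate 1/well at 6 hpf; add test chemical, 0.64% DMSO final; seal, cover, hold at 28C statically to 120 hpf; score jaw defect presence/absence microscopically. Dead embryos not scored.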

[14] = Tanguay_ZF_120hpf_OTIC_legacy: (Legacy) Oregon State University Tanguay Lab 120 Hour Post-fertilization zebrafish Assay for Otic Vesicle Malformation (AID 2283639)
Procedure, shortened: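 Brightfield scoring at 120 hpf, binary present/absent; DMSO negative control, 5uM trimethyltin chloride positive control. Static exposure at 28C, final DMSO 0.64% (vol/vol). Dead embryos not scored for malformation.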

[15] = Tanguay_ZF_120hpf_PE_legacy: (Legacy) Oregon State University Tanguay Lab 120 Hour Post-fertilization zebrafish Assay for Pericardial Edema (AID 2283640);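 on AC50: potency for increased incidence of pericardial edema versus DMSO baseline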
Procedure, shortened: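 Embryos from wild-type 5D adults were staged, then dosed in 0.64% DMSO. They were kept sealed in the dark at 28C until 120 hpf. Pericardial edema was then recorded as present or absent.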

[16] = Tanguay_ZF_120hpf_BRAI_legacy: (Legacy) Oregon State University Tanguay Lab 120 Hour Post-fertilization zebrafish Assay for Brain Malformation (AID 2283641)
Procedure, shortened: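 Wild-type 5D larvae, static waterborne exposure to 120 hpf, 28C, 0.64% v/v DMSO. Brightfield scoring of brain defects, binary; dead embryos excluded. Positive ctrl 5uM trimethyltin chloride.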

[17] = Tanguay_ZF_120hpf_SOMI_legacy: (Legacy) Oregon State University Tanguay Lab 120 Hour Post-fertilization zebrafish Assay for Somite Malformation (AID 2283647)
Procedure, shortened: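 Read-out: presence or absence of somite malformation in 120 hpf larvae, gain-of-signal relative to DMSO baseline. Embryos lacked chorion (pronase, 4 hpf) and were exposed statically from 6 hpf at 28C; dead larvae not scored.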

[18] = ATG_XTT_Cytotoxicity: Cytotoxicity Assessment in the Attagene TRANS-FACTORIAL HepG2 Assay (AID 2283584);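 on AC50: cells exposed to compound for 24 h before reading; active means loss of viability signal versus DMSO baseline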
Procedure, shortened: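 Cells: human HepG2, transiently transfected with MRTU reporter constructs. Exposure 24 h. Readout: XTT, cell number. Baseline/neg ctrl DMSO; loss-of-signal scored.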

[19] = Tanguay_ZF_120hpf_PFIN_legacy: (Legacy) Oregon State University Tanguay Lab 120 Hour Post-fertilization zebrafish Assay for Pectoral Fin Malformation (AID 2283648);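 further: each larva judged yes or no for fin defect by brightfield with dead larvae skipped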
Procedure, shortened: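 Pectoral fin malformation was recorded as a binary endpoint at 120 hpf in wild-type Tropical 5D larvae, which had been dechorionated and exposed statically from 6 hpf at 28C in 0.64% DMSO. Dead embryos were excluded.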

Measured: AC50

Cellular tumor antigen p53 (Homo sapiens), sequence (P04637 whole entry, looked up): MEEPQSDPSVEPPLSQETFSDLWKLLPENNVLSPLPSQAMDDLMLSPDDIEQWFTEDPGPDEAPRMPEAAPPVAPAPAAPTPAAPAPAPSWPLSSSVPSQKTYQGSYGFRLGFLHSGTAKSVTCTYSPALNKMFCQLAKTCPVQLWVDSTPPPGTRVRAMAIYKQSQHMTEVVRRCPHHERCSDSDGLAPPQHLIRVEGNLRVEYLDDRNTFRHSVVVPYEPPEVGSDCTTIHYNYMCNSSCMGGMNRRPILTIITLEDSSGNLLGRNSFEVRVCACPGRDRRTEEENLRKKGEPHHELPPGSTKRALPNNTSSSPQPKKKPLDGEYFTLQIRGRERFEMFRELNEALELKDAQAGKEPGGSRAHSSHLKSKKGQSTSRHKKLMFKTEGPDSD

CN1CSC(=S)N(C)C1
active: [10] 26.6 µM | [11] 21.3 µM | [12] 24.9 µM | [13] 8.18 µM | [15] 35 µM
not listed: [18] | [19]
inactive: all other assays above

C#CCN1C(=O)COc2cc(F)c(N3C(=O)C4=C(CCCC4)C3=O)cc21
inactive: [1] | [9] | [10] | [11] | [12] | [13] | [14] | [15] | [16] | [17]

CC(C)(C)C(O)/C(=C\c1ccc(Cl)cc1Cl)n1cncn1 (centres undefined)
active: [18] 56.3 µM | [5] 51.8 µM | [10] 34.4 µM | [11] 70.7 µM | [12] 30.9 µM | [13] 25 µM | [14] 11.6 µM | [15] 42.4 µM | [16] 8.24 µM | [19] 42.5 µM
inactive: [2] | [3] | [4] | [6] | [7] | [8] | [9] | [17]

CCOCN(C(=O)CCl)c1c(C)cccc1CC
active: [11] 39 µM
not listed: [1] | [2] | [7] | [10]
inactive: all other assays above

COC(=O)c1ccccc1CS(=O)(=O)NC(=O)Nc1nc(OC)cc(OC)n1
inactive: [2] | [3] | [7] | [8]

CNC(=O)CSP(=S)(OC)OC
inactive: [10] | [11] | [12] | [13] | [14] | [15]

O=C1c2ccccc2C(=O)N1SC(Cl)(Cl)Cl
active: [3] 7.1 µM and 14.8 µM | [4] 6.49 µM and 23.1 µM | [6] 14.1 µM and 12.9 µM | [8] 13.5 µM and 22.1 µM
not listed: [1] | [7] | [17] | [18] | [19]
inactive: all other assays above

N#CN
inactive: [9] | [10] | [11] | [12] | [13] | [14] | [15] | [16] | [17]

CC(C)OC(=O)Nc1cccc(Cl)c1
active: [12] 34.2 µM | [15] 37.7 µM | [16] 39.5 µM
not listed: [1] | [2] | [7] | [13] | [18] | [19]
inactive: all other assays above

COc1nn(CSP(=S)(OC)OC)c(=O)s1
not listed: [1] | [18] | [19]
inactive: all other assays above

CCC(C)Nc1c([N+](=O)[O-])cc(C(C)(C)C)cc1[N+](=O)[O-] (centres undefined)
inactive: [9] | [10] | [11] | [12] | [13] | [14] | [15] | [17]

Cc1[nH]c(=O)n(C(C)(C)C)c(=O)c1Cl
inactive: [9] | [10] | [12] | [13] | [14] | [15] | [16] | [17]

COC(=O)c1ccccc1S(=O)(=O)NC(=O)N(C)c1nc(C)nc(OC)n1
inactive: [2] | [5] | [7] | [8]

O=C(NC(=O)c1c(F)cccc1F)Nc1ccc(OC(F)(F)C(F)OC(F)(F)F)c(Cl)c1 (centres undefined)
inactive: [9] | [10] | [12] | [13] | [14] | [15] | [17]

CC1(c2ccc(Oc3ccccc3)cc2)OC(=O)N(Nc2ccccc2)C1=O (centres undefined)
active: [3] 16.9 µM | [5] 19.5 µM | [6] 46.4 µM | [8] 51.2 µM
not listed: [1] | [15] | [17] | [18]
inactive: all other assays above
